Source: PubChem BioAssay
Active and inactive are the calls of the source. Unless noted, no rule for the calls is given here.

Key:
[1] = HepG2 liver cancer cell viability effects, profiling panel, resazurin fluorescence, 24 h, PK04 Diversity Set (AID 1172); conditions: higher = more signal
[2] = basal S. cerevisiae growth modulation, no modifier, primary screen, OD600, strain BY4716, 24 h, basal condition (AID 1173); conditions: OD600, 24 h, higher = more signal, called active from +8 up or from −8 down
[3] = MM1S myeloma cell viability, profiling panel, resazurin fluorescence, basal, 24 h, PK04 Diversity Set (AID 1174); conditions: higher = more signal, called active from +8 up or from −8 down;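 also: MM1S multiple myeloma cell line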
[4] = target: Dihydroorotate dehydrogenase (quinone), mitochondrial (Plasmodium falciparum (isolate 3D7)) (UniProt Q08210); test: PfDHODH enzyme inhibitors, primary screen, biochemical, C-terminal His tag, absorbance 600 nm (AID 1175); conditions: DCIP absorbance 600 nm, higher = more signal, called active from +8 up or from −8 down;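 also: recombinant parasite enzyme with a five histidine tag at its C terminus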
[5] = P. aeruginosa biofilm formation inhibitors, primary screen, strain PAO1, LB-PBS medium, absorbance 600 nm (AID 1176); conditions: P. aeruginosa PAO1 growth/biofilm, A600, 12 h; higher = more signal
[6] = S. cerevisiae RM11-1a growth modifiers, primary screen, strain RM11-1a, OD600, basal, 24 h (AID 1177); conditions: OD600, 24 h, higher = more signal, called active from +8 up or from −8 down;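 also: cultures grown under basal conditions with no added stressor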
[7] = E. coli acrAB mutant growth effects, primary screen, E. coli filamentation inducers, strain DRC39, OD650, 24 h (AID 1178); conditions: higher = more signal, called active from +8 up or from −8 down;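 also: growth measured as culture turbidity by optical density at 650 nm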
[8] = E. coli acrAB mutant growth effects, primary screen, E. coli filamentation inducers, strain DRC39, OD650, 48 h (AID 1179);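 also: screen aims at cell division blockers that make cells filament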; conditions: E. coli DRC39 delta-acrAB growth, higher = more signal, called active from +8 up or from −8 down
[9] = RPMI8226 myeloma cell viability, profiling panel, resazurin fluorescence, basal, 24 h, PK04 Diversity Set (AID 1180); conditions: higher = more signal;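 also: RPMI8826 multiple myeloma cell line at 5000 cells per well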
[10] = target: E3 ubiquitin-protein ligase XIAP (Homo sapiens) (UniProt P98170); test: XIAP binders, primary screen, biophysical, small-molecule microarray, fluorescence 635 nm (AID 1181); conditions: small-molecule microarray binding, higher = more signal;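 also: score merges 667 nm emission and signal to noise over triplicate slides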
[11] = test system: XIP peptide (Xip251-270) binding; test: small-molecule binders of XIP peptide, primary screen, biochemical, small-molecule microarray, fluorescence 635/667 nm, 0.1 µg/mL protein (AID 1182); conditions: fluorescent protein binding, 635 nm, higher = more signal, called active from +8 up or from −8 down
XIP peptide (Xip251-270) = test: small-molecule binders of XIP peptide, primary screen, biochemical, small-molecule microarray, fluorescence 635/667 nm, 0.5 µg/mL protein (AID 1183); conditions: small-molecule microarray binding, fluorescence 635 nm; higher = more signal
[12] = Plasmodium falciparum growth inhibition, primary screen, strain 3D7, DAPI fluorescence, 100 nL (AID 1184);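 also: parasites grown inside human red blood cells in medium with human serum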; conditions: P. falciparum 3D7 growth, 3 d, higher = more signal
[13] = target: Homeobox protein Hox-A13 (Mus musculus) (UniProt Q62424); test: inhibitors of HoxA13-DNA binding, primary screen, biochemical, fluorescence polarization, labeled oligonucleotide (AID 1185); conditions: 15 min, higher = more signal, called active from +8 up or from −8 down
[14] = inhibitors of hydroxyurea-induced Chk1 phosphorylation, primary screen, imaging, HeLa, phospho-Chk1 antibody, percent positive cells (AID 1186); conditions: hydroxyurea-induced phospho-Chk1 immunofluorescence imaging, higher = more signal
[15] = inhibitors of hydroxyurea-induced Chk1 phosphorylation, primary screen, imaging, HeLa, phospho-Chk1 nuclear intensity (AID 1187); conditions: hydroxyurea-induced phospho-Chk1 immunofluorescence imaging, higher = more signal

Sequence of E3 ubiquitin-protein ligase XIAP (Homo sapiens) (P98170 whole entry, looked up): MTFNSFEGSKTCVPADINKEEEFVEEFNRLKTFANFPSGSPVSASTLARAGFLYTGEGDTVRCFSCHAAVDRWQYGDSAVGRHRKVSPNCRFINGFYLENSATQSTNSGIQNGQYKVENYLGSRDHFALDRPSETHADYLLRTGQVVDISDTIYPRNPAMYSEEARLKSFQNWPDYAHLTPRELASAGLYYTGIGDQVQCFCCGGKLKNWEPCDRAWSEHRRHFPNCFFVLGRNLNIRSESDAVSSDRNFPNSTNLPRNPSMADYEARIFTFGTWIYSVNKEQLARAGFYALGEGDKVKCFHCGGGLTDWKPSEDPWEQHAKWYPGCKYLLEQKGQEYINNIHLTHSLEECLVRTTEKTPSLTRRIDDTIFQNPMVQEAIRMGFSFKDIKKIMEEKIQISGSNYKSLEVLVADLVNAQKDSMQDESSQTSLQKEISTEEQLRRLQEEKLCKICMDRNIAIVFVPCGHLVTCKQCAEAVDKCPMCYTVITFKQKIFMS
Sequence of Homeobox protein Hox-A13 (Mus musculus) (Q62424 whole entry, looked up): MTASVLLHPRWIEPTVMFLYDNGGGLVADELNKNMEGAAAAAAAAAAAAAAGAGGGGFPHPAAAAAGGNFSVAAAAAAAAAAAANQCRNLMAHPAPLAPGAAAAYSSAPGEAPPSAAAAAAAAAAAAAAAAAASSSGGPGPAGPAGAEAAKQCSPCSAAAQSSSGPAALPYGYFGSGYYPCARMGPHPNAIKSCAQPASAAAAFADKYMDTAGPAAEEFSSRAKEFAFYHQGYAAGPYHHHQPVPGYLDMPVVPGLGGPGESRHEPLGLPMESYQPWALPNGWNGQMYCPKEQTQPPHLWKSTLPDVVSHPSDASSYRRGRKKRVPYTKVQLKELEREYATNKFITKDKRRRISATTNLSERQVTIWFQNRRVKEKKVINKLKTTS
Sequence of Dihydroorotate dehydrogenase (quinone), mitochondrial (Plasmodium falciparum (isolate 3D7)) (Q08210 whole entry, looked up): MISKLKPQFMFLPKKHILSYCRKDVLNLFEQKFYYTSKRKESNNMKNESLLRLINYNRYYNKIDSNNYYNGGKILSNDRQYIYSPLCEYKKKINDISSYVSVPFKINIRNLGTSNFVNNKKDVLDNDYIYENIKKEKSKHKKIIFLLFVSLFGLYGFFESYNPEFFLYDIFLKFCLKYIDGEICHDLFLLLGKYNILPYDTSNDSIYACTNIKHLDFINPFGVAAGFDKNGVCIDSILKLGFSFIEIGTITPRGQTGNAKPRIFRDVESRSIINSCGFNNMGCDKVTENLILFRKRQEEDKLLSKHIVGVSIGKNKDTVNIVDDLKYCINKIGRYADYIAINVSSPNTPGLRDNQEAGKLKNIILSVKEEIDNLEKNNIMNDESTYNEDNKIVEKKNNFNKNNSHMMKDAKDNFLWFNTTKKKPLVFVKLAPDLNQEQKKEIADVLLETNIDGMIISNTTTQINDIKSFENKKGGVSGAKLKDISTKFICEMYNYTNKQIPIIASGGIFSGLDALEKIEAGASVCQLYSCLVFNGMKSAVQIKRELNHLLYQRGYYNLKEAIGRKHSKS

SMILES	z-score [1]	z-score [2]	z-score [3]	composite z-score [4]	z-score [5]	z-score [6]	z-score [7]	z-score [8]	z-score [9]	composite z-score [10]	composite z-score [11]	composite z-score (XIP peptide (Xip251-270))	z-score [12]	z-score [13]	z-score [14]	z-score [15]
CCCC[C@@H]1C[C@H]1[C@@H](NC(=O)c1ccc(C(F)(F)F)cc1)c1ccc(C(=O)OC)cc1	1.51	0.146 (inactive)	0.444 (inactive)	-0.0667 (inactive)	1.02 (inactive)	1.02 (inactive)	0.909 (inactive)	0.787 (inactive)	0.971	0.209	-0.0437 (inactive)	0.368	-0.557	-0.759 (inactive)	0.894 (inactive)	0.397 (inactive)
CC1(C)OC[C@@]23C=C(Br)[C@@H](C[C@H]12)[C@@]1(CO1)C3=O	-0.0972	-1.2 (inactive)	0.0059 (inactive)	0.253 (inactive)	-0.0582 (inactive)	0.617 (inactive)	-0.509 (inactive)	-0.457 (inactive)	0.325	-0.02	-0.319 (inactive)	0.0841	1.96	0.26 (inactive)	-0.54 (inactive)	-0.682 (inactive)
C=C(CCCC)C(=O)CC[C@H](OC(=O)c1cccnc1)c1ccc(CO)o1	-0.476	-1.58 (inactive)	-0.464 (inactive)	-0.826 (inactive)	1.45 (inactive)	-0.497 (inactive)	-0.47 (inactive)	-0.34 (inactive)	-0.643	0.0343	0.437 (inactive)	0.769	-0.198	-5.27 (inactive)	0.242 (inactive)	0.136 (inactive)
CN(C)CCCNC(=O)[C@@H]1c2ccccc2C(=O)N(C2Cc3ccccc3C2)[C@H]1c1ccc(CO)cc1	-0.785	-0.944 (inactive)	0.0257 (inactive)	-0.487 (inactive)	0.444 (inactive)	-0.632 (inactive)	0.615 (inactive)	0.597 (inactive)	0.461	0.0345	-0.233 (inactive)	0.677	-1.09	0.84 (inactive)	-0.765 (inactive)	-0.961 (inactive)
CCOC(=O)C[C@H]1[C@H](OC(=O)c2cc3ccccc3oc2=O)[C@@H](NC(=O)C2CCCCC2)c2cc(OCCCO)ccc2N1C(=O)Cc1ccc(OC)cc1	-0.715	0.0323 (inactive)	-0.176 (inactive)	0.427 (inactive)	-0.234 (inactive)	-0.0196 (inactive)	-0.825 (inactive)	-1.1 (inactive)	-0.986	0.214	0.0512 (inactive)	0.0439	-0.565	-4.22 (inactive)	0.521 (inactive)	-0.306 (inactive)
[N-]=[N+]=Nc1ccccc1[C@@H]1OC(c2ccc(OCCCO)cc2)=N[C@]1(Cc1ccccc1)C(N)=O	1.2	-0.821 (inactive)	-0.622 (inactive)	0.474 (inactive)	-0.0558 (inactive)	1.19 (inactive)	0.673 (inactive)	0.481 (inactive)	-0.589	0.0838	0.0123 (inactive)	0.0246	-2.06	-5.43 (inactive)	-0.707 (inactive)	-0.543 (inactive)
CC(C)C[C@H]1NC(=O)[C@@H](C)NC(=O)[C@@]23C(=O)N[C@@H](Cc4ccccc4)C2[C@H](C)[C@@]2(C)O[C@H]2C3/C=C/C/C=C\CNC1=O (stereo not given in full)	-0.328	-0.808 (inactive)	0.0814 (inactive)	-1 (inactive)	0.531 (inactive)	-1.27 (inactive)	-0.46 (inactive)	0.184 (inactive)	0.184	-0.102	1.06 (inactive)	0.679	0.234	-6.94 (inactive)	0.255 (inactive)	0.0218 (inactive)
C=CCOC(=O)[C@H]1[C@@H]2C(=O)O[C@@H](c3ccccc3)[C@@H](c3ccccc3)N2[C@@H](c2ccc(OCCOC(=O)[C@@H]3C[C@@H]4C(=O)N[C@@H](Cc5ccccc5)C(=O)N4[C@@H]3c3ccc(O)cc3)cc2)[C@]12C(=O)Nc1ccccc12	-0.648	1.45 (inactive)	-0.292 (inactive)	-0.139 (inactive)	3.66 (inactive)	0.818 (inactive)	-0.631 (inactive)	-0.282 (inactive)	-0.309	0.144	0.819 (inactive)	0.743	-1.83	1.86 (inactive)	-0.287 (inactive)	-0.584 (inactive)
C=CCC(OC(C)=O)[C@@H]1[C@@H](N(Cc2cc3ccccc3o2)C(=O)Cc2ccc(OC)cc2)c2cc(OCCCO)ccc2N1C(=O)Cc1ccc(OC)cc1 (stereo not given in full)	-1.28	-1.01 (inactive)	-0.0297 (inactive)	0.707 (inactive)	0.198 (inactive)	-0.133 (inactive)	-0.184 (inactive)	-0.578 (inactive)	-0.561	0.0345	0.394 (inactive)	-0.503	-1.96	-2.81 (inactive)	0.954 (inactive)	0.799 (inactive)
N#Cc1ccc(C(O)C2C=CC3C(=O)N(c4ccccc4)C(=O)C3N2Nc2ccc([N+](=O)[O-])cc2)cc1 (stereo not given)	-0.298	-0.0292 (inactive)	-0.291 (inactive)	0.154 (inactive)	1.01 (inactive)	-0.114 (inactive)	-1.15 (inactive)	-0.224 (inactive)	-0.783	-0.162	1.04 (inactive)	0.807	-1.84	-4.34 (inactive)	-0.138 (inactive)	-1.24 (inactive)
